Test results: the supplement of paper PMC7411054

Key:
Details in all cases: treatment time: 24 h
A549-ACTB-RAB5A [1] = experiment: lowest phenotypically active concentration; higher = less potent
In short: (§1)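 Fifteen reporter lines derived from A549, HepG2 and WPMY1 cells by gene editing, carrying BFP for segmentation plus GFP and RFP/FusionRed markers, were exposed to 0.3, 1, 3 or 9 µM for 24 h in four wells each and imaged live. Live-cell features from each well were normalised to solvent control wells. A well set counted as deviating when ≥3 of 4 wells lay beyond the 95th percentile of control Euclidean distances, and as reproducible when the median replicate Pearson correlation exceeded the 95th percentile of non-replicates. Phenotypic activity was assigned only when both criteria were met.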

A549-CANX-COX4 [2] = experiment: as above
In short: as §1

A549-GM130-SQSTM1 [3] = experiment: as above
In short: as §1

A549-TP53BP1-CLTA [4] = experiment: as above
In short: as §1

A549-TUBA1B-RELA [5] = experiment: as above
In short: as §1

HepG2-TP53BP1-CLTA [6] = experiment: as above
In short: as §1

A549-ACTB-RAB5A [7] = experiment: phenotypically active (imaging signature differs from DMSO and reproducible) at any of 0.3-9 uM (binary (1 = active, 0 = inactive)); higher = active
In short: as §1

A549-CANX-COX4 [8] = experiment: as above
In short: as §1

A549-GM130-SQSTM1 [9] = experiment: as above
In short: as §1

A549-TP53BP1-CLTA [10] = experiment: as above
In short: as §1

A549-TUBA1B-RELA [11] = experiment: as above
In short: as §1

HepG2-ACTB-RAB5A = experiment: as above
In short: as §1

HepG2-CANX-COX4 = experiment: as above
In short: as §1

HepG2-GM130-SQSTM1 = experiment: as above
In short: as §1

HepG2-TP53BP1-CLTA [12] = experiment: as above
In short: as §1

HepG2-TUBA1B-RELA = experiment: as above
In short: as §1

WPMY1-CANX-COX4 = experiment: as above
In short: as §1

WPMY1-GM130-SQSTM1 = experiment: as above
In short: as §1

WPMY1-TP53BP1-CLTA = experiment: as above
In short: as §1

WPMY1-TUBA1B-RELA = experiment: as above
In short: as §1

| SMILES | lowest phenotypically active concentration (A549-ACTB-RAB5A [1]) | lowest phenotypically active concentration (A549-CANX-COX4 [2]) | lowest phenotypically active concentration (A549-GM130-SQSTM1 [3]) | lowest phenotypically active concentration (A549-TP53BP1-CLTA [4]) | lowest phenotypically active concentration (A549-TUBA1B-RELA [5]) | lowest phenotypically active concentration (HepG2-TP53BP1-CLTA [6]) | phenotypically active (A549-ACTB-RAB5A [7]) | phenotypically active (A549-CANX-COX4 [8]) | phenotypically active (A549-GM130-SQSTM1 [9]) | phenotypically active (A549-TP53BP1-CLTA [10]) | phenotypically active (A549-TUBA1B-RELA [11]) | phenotypically active (HepG2-ACTB-RAB5A) | phenotypically active (HepG2-CANX-COX4) | phenotypically active (HepG2-GM130-SQSTM1) | phenotypically active (HepG2-TP53BP1-CLTA [12]) | phenotypically active (HepG2-TUBA1B-RELA) | phenotypically active (WPMY1-CANX-COX4) | phenotypically active (WPMY1-GM130-SQSTM1) | phenotypically active (WPMY1-TP53BP1-CLTA) | phenotypically active (WPMY1-TUBA1B-RELA) |
| --- | --- | --- | --- | --- | --- | --- | --- | --- | --- | --- | --- | --- | --- | --- | --- | --- | --- | --- | --- | --- |
| CN(C)CCCN1c2ccccc2Sc2ccc(Cl)cc21 [chlorpromazine] | 3 µM | 9 µM | 3 µM | 9 µM | 3 µM | 9 µM | 1 (active) | 1 (active) | 1 (active) | 1 (active) | 1 (active) | 0 (inactive) | 1 (active) | 1 (active) | 1 (active) | 1 (active) | 1 (active) | 0 (inactive) | 1 (active) | 1 (active) |
| C/C=C1\NC(=O)[C@H]2CSSCCC=C[C@H](CC(=O)N[C@H](C(C)C)C(=O)N2)OC(=O)[C@H](C(C)C)NC1=O | ≤ 0.3 µM | ≤ 0.3 µM | ≤ 0.3 µM | ≤ 0.3 µM | ≤ 0.3 µM | ≤ 0.3 µM | 1 (active) | 1 (active) | 1 (active) | 1 (active) | 1 (active) | 1 (active) | 1 (active) | 1 (active) | 1 (active) | 1 (active) | 1 (active) | 1 (active) | 1 (active) | 1 (active) |
| Nc1ncnc(Nc2ccc(OCc3ccccc3)c(Cl)c2)c1/C=N/OCCN1CCOCC1 | 3 µM | 9 µM | 3 µM | 1 µM | 1 µM | 9 µM | 1 (active) | 1 (active) | 1 (active) | 1 (active) | 1 (active) | 1 (active) | 0 (inactive) | 1 (active) | 1 (active) | 1 (active) | 0 (inactive) | 0 (inactive) | 0 (inactive) | 0 (inactive) |
| C=CC(=O)Nc1cccc(Nc2nc(Nc3ccc(Oc4ccnc(C(=O)NC)c4)cc3)ncc2F)c1 | 9 µM | 9 µM | 9 µM | 9 µM | 9 µM | 9 µM | 1 (active) | 1 (active) | 1 (active) | 1 (active) | 1 (active) | 1 (active) | 0 (inactive) | 1 (active) | 1 (active) | 1 (active) | 1 (active) | 1 (active) | 0 (inactive) | 0 (inactive) |
| COc1cc2c(N3CCN(C(=O)Nc4ccc(OC(C)C)cc4)CC3)ncnc2cc1OCCCN1CCCCC1 [tandutinib] | 9 µM | 9 µM | 3 µM | 9 µM | 9 µM | 9 µM | 1 (active) | 1 (active) | 1 (active) | 1 (active) | 1 (active) | 1 (active) | 1 (active) | 1 (active) | 1 (active) | 1 (active) | 1 (active) | 1 (active) | 0 (inactive) | 1 (active) |
| N#CC[C@@H](C1CCCC1)n1cc(-c2ncnc3[nH]ccc23)cn1 [ruxolitinib-(S)] | 3 µM | 9 µM | 9 µM | 9 µM | 9 µM | 9 µM | 1 (active) | 1 (active) | 1 (active) | 1 (active) | 1 (active) | 0 (inactive) | 1 (active) | 1 (active) | 1 (active) | 1 (active) | 1 (active) | 0 (inactive) | 0 (inactive) | 1 (active) |
| CN1CCCC(n2nc(Cc3ccc(Cl)cc3)c3ccccc3c2=O)CC1 (stereo not given) [azelastine] | 3 µM | 9 µM | 9 µM | 9 µM | 3 µM | 9 µM | 1 (active) | 1 (active) | 1 (active) | 1 (active) | 1 (active) | 1 (active) | 0 (inactive) | 1 (active) | 1 (active) | 1 (active) | 1 (active) | 1 (active) | 1 (active) | 1 (active) |
| N=C(N)c1ccc(OCCCCCOc2ccc(C(=N)N)cc2)cc1 [pentamidine] | 1 µM | ≤ 0.3 µM | 1 µM | 3 µM | 1 µM | 9 µM | 1 (active) | 1 (active) | 1 (active) | 1 (active) | 1 (active) | 1 (active) | 1 (active) | 0 (inactive) | 1 (active) | 1 (active) | 0 (inactive) | 1 (active) | 0 (inactive) | 0 (inactive) |
| Cc1cc2c(F)c(Oc3ncnn4cc(OC[C@@H](C)O)c(C)c34)ccc2[nH]1 [brivanib] | 9 µM | 9 µM | 9 µM | 9 µM | 9 µM | 9 µM | 1 (active) | 1 (active) | 1 (active) | 1 (active) | 1 (active) | 1 (active) | 1 (active) | 1 (active) | 1 (active) | 1 (active) | 1 (active) | 0 (inactive) | 1 (active) | 1 (active) |
| CC(C)CNc1nc(-c2cccc3ncccc23)cn2c(-c3ccc(C(=O)NC4CC4)cc3)cnc12 | ≤ 0.3 µM | 1 µM | ≤ 0.3 µM | 1 µM | ≤ 0.3 µM | 1 µM | 1 (active) | 1 (active) | 1 (active) | 1 (active) | 1 (active) | 1 (active) | 1 (active) | 1 (active) | 1 (active) | 1 (active) | 0 (inactive) | 1 (active) | 1 (active) | 0 (inactive) |
| COc1cc(N2CCC(N3CCN(C)CC3)CC2)ccc1Nc1ncnc(Nc2ccccc2S(=O)(=O)C(C)C)n1 | 3 µM | 9 µM | 3 µM | 9 µM | 9 µM | 9 µM | 1 (active) | 1 (active) | 1 (active) | 1 (active) | 1 (active) | 1 (active) | 1 (active) | 1 (active) | 1 (active) | 1 (active) | 1 (active) | 1 (active) | 1 (active) | 1 (active) |
| Cn1cnc2c(F)c(Nc3ccc(Br)cc3Cl)c(C(=O)NOCCO)cc21 [selumetinib] | ≤ 0.3 µM | 1 µM | ≤ 0.3 µM | ≤ 0.3 µM | ≤ 0.3 µM | ≤ 0.3 µM | 1 (active) | 1 (active) | 1 (active) | 1 (active) | 1 (active) | 1 (active) | 1 (active) | 1 (active) | 1 (active) | 1 (active) | 0 (inactive) | 1 (active) | 1 (active) | 0 (inactive) |
